Test results published in PubChem BioAssay (NCI).
This is part of a sample that, as a whole, favours compounds with a hit. Of some 83,000 tested, about 20% had one in any assay.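 Single-concentration screen, 48 h exposure, 96-well plates. Endpoint: percent growth. Below 10 = active.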 Activity calls are given as the source filed them.

What follows are compounds tested on MDA-MB-468 breast (assay: NCI-60 one-dose screen, 48 h (100 = growth as untreated, 0 = no growth, -100 = all killed)). Details: 10 µM unless noted.

Row | SMILES | growth
1 | C=CC(=O)N1CC2(CC(n3nc(-c4ccc(Oc5ccccc5)cc4)c4c(N)ncnc43)C2)C1 | -8.12% (active)
2 | CCN(CC)CCC(CNc1ccnc2cc(Cl)ccc12)c1ccc(Cl)cc1 (stereo not given) | -86.6% (active)
3 | COc1ccc(-c2cc(-c3cn(-c4cccc(Cl)c4)nc3-c3ccc(OC)cc3)[nH]c(=S)n2)cc1 | 39% (inactive)
4 | O=C1Nc2cc(-c3ccc(O)cc3)ccc2/C1=C/c1ccc[nH]1 | -29.2% (active)
5 | CCOC(=O)c1nn(C2CCCCO2)c2ccc(NC(=O)CSc3nc4ccccc4c(=O)[nH]3)cc12 (stereo not given) | 95.7% (inactive)
6 | CN(C)c1ccc(-c2cc(-c3c[nH]c4ccccc34)nc(N)c2C#N)cc1 | 39.7% (inactive)
7 | Cc1cccc(C)c1-c1cc(Cc2ccc(Cl)cc2)c(=O)[nH]n1 | 96.9% (inactive)
8 | CCNc1nc2ccc(Nc3ccnc4cc(Cl)ccc34)cc2[nH]1 | 21.8% (inactive)
9 | C=CCSSc1ncnc2c1ncn2C1OC(CO)C(O)C1O (stereo not given) | 7.11% (active)
10 | O=C(O)/C=C/C(=O)Nc1cccc(Cn2nnc3cc(Cl)c(Cl)cc32)c1 | 94.2% (inactive)
11 | Cn1cc(-c2nc(N)nnc2-c2c[nH]c3ccc(Br)cc23)c2cc(F)ccc21 | 75.5% (inactive)
12 | CCOC(=O)C1C(=O)OC2CCCCC21 (stereo not given) | 110% (inactive)
13 | NC(=O)CC(NC(=O)COc1ccc(Cl)cc1Cl)C(=O)O (stereo not given) | 108% (inactive)
14 | COC(=O)c1c2c(c[n+]([O-])c1C)C(=O)C(NCc1ccccc1)=CC2=O | -57.7% (active)
15 | COc1ccc(C(=O)C(CN(C)C)CN(C)C)cc1 | -66.4% (active)
